{
  "source": "the supplement of paper PMC8728848",
  "binders": {"B1": {"name": "Eap (Staphylococcus aureus), A0A7L5PYT7 (protein)", "chain": "MKFKSLITTTLALGVLASTGANFNNNEAAAAAKPLDKSSSSLHHGYSKVHVPYAITVNGTSQNILSSLTFNKNQNISYKDLEDRVKSVLKSDRGISDIDLRLSKQAKYTVYFKNGTKKVIDLKAGIYTADLINTSEIKAININVDTKKQVEDKKKDKANYQVPYTITVNGTSQNILSNLTFNKNQNISYKDLEDKVKSVLESNRGITDVDLRLSKQAKYTVNFKNGTKKVIDLKSGIYTANLINSSDIKSININVDTKKHIENKAKRNYQVPYSINLNGTSTNILSNLSFSNKPWTNYKNLTSQIKSVLKHDRGISEQDLKYAKKAYYTVYFKNGGKRILQLNSKNYTANLVHAKDVKRIEITVKTGTKAKADRYVPYTIAVNGTSTPILSDLKFTGDPRVGYKDISKKVKSVLKHDRGIGERELKYAKKATYTVHFKNGTKKVININSNISQLNLLYVQDIKKIDIDVKTGTKAKADSYVPYTIAVNGTSTPILSKLKISNKQLISYKYLNDKVKSVLKSERGISDLDLKFAKQAKYTVYFKNGKKQVVNLKSDIFTPNLFSAKDIKKIDIDVKQYTKSKKNK"}},
  "experiment_in_all_cases": "glycan array binding signal (z-score within array); higher = stronger binding",
  "conditions_in_all_cases": "glycan notation: IUPAC condensed, linker removed",
  "key": {"[1]": {"target": "Fuc(a1-2)Gal(b1-3)GalNAc(b1-3)Gal(a1-4)Gal(b1-4)Glc", "summary_of_the_method": "(§1)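 The binding signal is a Z-score computed within each array. Data were drawn from 3228 arrays in the Consortium for Functional Glycomics database, restricted to those with a known protein sequence. Scores were averaged over arrays of the same protein sequence at different concentrations or buffers, and over linkers, and negative values can be taken as non-binding.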"}, "[2]": {"target": "Fuc(a1-2)Gal(b1-3)[Fuc(a1-4)]GlcNAc", "summary_of_the_method": "as §1"}, "[3]": {"target": "Fuc(a1-2)[Gal(a1-3)]Gal(b1-3)GlcNAc(b1-2)Man(a1-3)[Fuc(a1-2)[Gal(a1-3)]Gal(b1-3)GlcNAc(b1-2)Man(a1-6)]Man(b1-4)GlcNAc(b1-4)GlcNAc", "summary_of_the_method": "as §1"}, "[4]": {"target": "Fuc(a1-2)[GalNAc(a1-3)]Gal", "summary_of_the_method": "as §1"}, "[5]": {"target": "Fuc(a1-2)[GalNAc(a1-3)]Gal(b1-4)GlcNAc(b1-3)Gal(b1-4)GlcNAc(b1-3)Gal(b1-4)GlcNAc", "summary_of_the_method": "as §1"}, "[6]": {"target": "Fuc(a1-3)[Gal(b1-4)]GlcNAc(b1-4)Gal(b1-4)[Fuc(a1-3)]GlcNAc(b1-4)Gal(b1-4)[Fuc(a1-3)]GlcNAc", "summary_of_the_method": "as §1"}, "[7]": {"target": "Fuc(a1-3)[Gal(b1-4)]GlcNAc6S", "summary_of_the_method": "as §1"}, "[8]": {"target": "Fuc(a1-3)[Gal3S(b1-4)]GlcNAc6S", "summary_of_the_method": "as §1"}, "[9]": {"target": "Fuc(a1-3)[Neu5Ac(a2-3)]Gal(b1-4)GlcNAc(b1-3)GalNAc", "summary_of_the_method": "as §1"}, "[10]": {"target": "Gal(a1-3)Gal(b1-4)[Fuc(a1-3)]GlcNAc", "summary_of_the_method": "as §1"}, "[11]": {"target": "Gal(a1-3)Gal(b1-4)[Fuc(a1-3)]GlcNAc(b1-2)Man(a1-3)[Gal(a1-3)Gal(b1-4)[Fuc(a1-3)]GlcNAc(b1-2)Man(a1-6)]Man(b1-4)GlcNAc(b1-4)GlcNAc", "summary_of_the_method": "as §1"}, "[12]": {"target": "Gal(a1-4)Gal(b1-4)GlcNAc(b1-3)Gal(b1-4)Glc", "summary_of_the_method": "as §1"}, "[13]": {"target": "Gal(b1-3)GalNAc", "summary_of_the_method": "as §1"}, "[14]": {"target": "Gal(b1-3)GalNAc(b1-4)Gal(b1-4)Glc", "summary_of_the_method": "as §1"}, "[15]": {"target": "Gal(b1-4)GlcNAc(b1-2)Man(a1-6)Man(b1-4)GlcNAc(b1-4)GlcNAc", "summary_of_the_method": "as §1"}, "[16]": {"target": "Gal(b1-4)GlcNAc(b1-3)Gal(b1-4)GlcNAc(b1-3)Gal(b1-4)GlcNAc", "summary_of_the_method": "as §1"}, "[17]": {"target": "Gal3S(b1-4)GlcNAc", "summary_of_the_method": "as §1"}, "[18]": {"target": "Gal3S4S(b1-4)GlcNAc", "summary_of_the_method": "as §1"}, "[19]": {"target": "GlcA(b1-6)Gal", "summary_of_the_method": "as §1"}, "[20]": {"target": "GlcNAc(a1-4)Gal(b1-4)GlcNAc(b1-3)Gal(b1-4)Glc", "summary_of_the_method": "as §1"}, "[21]": {"target": "GlcNAc(a1-4)Gal(b1-4)GlcNAc(b1-3)Gal(b1-4)GlcNAc", "summary_of_the_method": "as §1"}, "[22]": {"target": "GlcNAc(a1-4)Gal(b1-4)GlcNAc(b1-3)Gal(b1-4)[Fuc(a1-3)]GlcNAc(b1-3)Gal(b1-4)[Fuc(a1-3)]GlcNAc", "summary_of_the_method": "as §1"}, "[23]": {"target": "GlcNAc(b1-4)GlcNAc(b1-4)GlcNAc(b1-4)GlcNAc(b1-4)GlcNAc(b1-4)GlcNAc", "summary_of_the_method": "as §1"}, "[24]": {"target": "Man(a1-2)Man(a1-3)[Man(a1-6)]Man(a1-6)[Man(a1-2)Man(a1-3)]Man(b1-4)GlcNAc(b1-4)GlcNAc", "summary_of_the_method": "as §1"}, "[25]": {"target": "Neu5Ac(a2-3)Gal(b1-4)[Fuc(a1-3)]GlcNAc", "summary_of_the_method": "as §1"}, "[26]": {"target": "Neu5Ac(a2-3)Gal(b1-4)[Fuc(a1-3)]GlcNAc(b1-6)[Gal(b1-3)]GalNAc", "summary_of_the_method": "as §1"}, "[27]": {"target": "Neu5Ac(a2-3)Gal(b1-4)[Fuc(a1-3)]GlcNAc(b1-6)[Neu5Ac(a2-3)Gal(b1-3)]GalNAc", "summary_of_the_method": "as §1"}, "[28]": {"target": "Neu5Ac(a2-3)GalNAc", "summary_of_the_method": "as §1"}, "[29]": {"target": "Neu5Ac(a2-6)Gal(b1-4)GlcNAc6S", "summary_of_the_method": "as §1"}, "[30]": {"target": "Neu5Ac(b2-6)Gal(b1-4)GlcNAc", "summary_of_the_method": "as §1"}, "[31]": {"target": "Neu5Gc(a2-3)Gal(b1-3)GlcNAc", "summary_of_the_method": "as §1"}},
  "note": "The full list was thinned out, with the strongest signals kept by preference.",
  "data": [
    {"binder": "B1", "values": [
      {"measurement": "glycan array binding signal (z-score)", "setting": "[1]", "result": 0.012},
      {"measurement": "glycan array binding signal (z-score)", "setting": "[2]", "result": -0.514},
      {"measurement": "glycan array binding signal (z-score)", "setting": "[3]", "result": -0.498},
      {"measurement": "glycan array binding signal (z-score)", "setting": "[4]", "result": -0.319},
      {"measurement": "glycan array binding signal (z-score)", "setting": "[5]", "result": 3.63},
      {"measurement": "glycan array binding signal (z-score)", "setting": "[6]", "result": -0.587},
      {"measurement": "glycan array binding signal (z-score)", "setting": "[7]", "result": 1.35},
      {"measurement": "glycan array binding signal (z-score)", "setting": "[8]", "result": 4.89},
      {"measurement": "glycan array binding signal (z-score)", "setting": "[9]", "result": 3.33},
      {"measurement": "glycan array binding signal (z-score)", "setting": "[10]", "result": -0.392},
      {"measurement": "glycan array binding signal (z-score)", "setting": "[11]", "result": -0.414},
      {"measurement": "glycan array binding signal (z-score)", "setting": "[12]", "result": -0.4},
      {"measurement": "glycan array binding signal (z-score)", "setting": "[13]", "result": -0.063},
      {"measurement": "glycan array binding signal (z-score)", "setting": "[14]", "result": -0.183},
      {"measurement": "glycan array binding signal (z-score)", "setting": "[15]", "result": -0.437},
      {"measurement": "glycan array binding signal (z-score)", "setting": "[16]", "result": -0.513},
      {"measurement": "glycan array binding signal (z-score)", "setting": "[17]", "result": -0.007},
      {"measurement": "glycan array binding signal (z-score)", "setting": "[18]", "result": 1.97},
      {"measurement": "glycan array binding signal (z-score)", "setting": "[19]", "result": -0.24},
      {"measurement": "glycan array binding signal (z-score)", "setting": "[20]", "result": 4.14},
      {"measurement": "glycan array binding signal (z-score)", "setting": "[21]", "result": 4.58},
      {"measurement": "glycan array binding signal (z-score)", "setting": "[22]", "result": 8.99},
      {"measurement": "glycan array binding signal (z-score)", "setting": "[23]", "result": -0.455},
      {"measurement": "glycan array binding signal (z-score)", "setting": "[24]", "result": -0.331},
      {"measurement": "glycan array binding signal (z-score)", "setting": "[25]", "result": -0.563},
      {"measurement": "glycan array binding signal (z-score)", "setting": "[26]", "result": -0.08},
      {"measurement": "glycan array binding signal (z-score)", "setting": "[27]", "result": -0.297},
      {"measurement": "glycan array binding signal (z-score)", "setting": "[28]", "result": -0.425},
      {"measurement": "glycan array binding signal (z-score)", "setting": "[29]", "result": -0.392},
      {"measurement": "glycan array binding signal (z-score)", "setting": "[30]", "result": -0.365},
      {"measurement": "glycan array binding signal (z-score)", "setting": "[31]", "result": -0.196}
    ]}
  ]
}
